# Source: PubChem BioAssay (NCI)
# This is part of a sample that, as a whole, favours compounds with a hit. Of some 83,000 tested, about 20% had one in any assay.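 Plates (96-well) were seeded with cells, treated with compound at one concentration, and incubated for 48 hours before percent growth was determined.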 Unmarked numbers belong to inactive results. Calls of active or inactive are those of the source. The calls were made as follows: active = growth percent below 10; inactive = the rest.
# How the values were obtained:
# Assay in all cases: NCI-60 one-dose screen, 48 h (100 = growth as untreated, 0 = no growth, -100 = all killed)
# Details in all cases: 10 µM unless noted
# [1] = tested on: NCI-H23 lung
# [2] = tested on: NCI-H226 lung
# [3] = tested on: HOP-62 NSCLC
# [4] = tested on: NCI-H460 lung
# [5] = tested on: HOP-92 NSCLC
# [6] = tested on: NCI-H522 lung
# [7] = tested on: A549/ATCC NSCLC
# [8] = tested on: 786-0 renal
# [9] = tested on: COLO 205 colon
Compound,growth [1],growth [2],growth [3],growth [4],growth [5],growth [6],growth [7],growth [8],growth [9]
N#CC1=C(N)Oc2c(sc3c(Br)cccc23)C1c1ccc(Cl)cc1 (stereo not drawn),17.2%,39.7%,14.3%,8.2% (active),35.6%,-26.8% (active),1.31% (active),5.59% (active),-42.2% (active)
O=c1c2ccccc2n2cnc3ccc(Cl)c1c32,86.2%,93.9%,93.1%,58.5%,102%,65.4%,67.8%,73.3%,91.8%
C=CCSc1nnc(NC(=O)CCl)s1,93.6%,88.8%,109%,99.9%,112%,85.3%,95.2%,101%,122%
COc1ccc(C(=O)N2c3ccccc3Sc3ccccc32)c(OC)c1,38%,31.3%,48.4%,9.97% (active),31.3%,-9.67% (active),30.6%,28.6%,-11.4% (active)
CC1=NC2=Nn3c(c4cnn(-c5ccccc5)c4n/c3=N\N)NN2C(c2ccccc2)=C1,87.5%,90.7%,96.1%,,74.3%,89%,96%,104%,107%
C/C(Cc1ccc(Cl)cc1)=C(\c1ccc(O)cc1)c1ccc(Cl)cc1,85.2%,93.3%,110%,91.5%,83.1%,84.1%,94.8%,89.5%,
Cn1ccnc1C(=O)/C=C/c1ccc(C(=O)Nc2ccccc2O)cc1,30.6%,63.4%,12.7%,8.78% (active),81.4%,60.4%,31.2%,9.95% (active),
CCC(C)(C)C(=O)O[C@H]1C[C@@H](C)C=C2C=C[C@H](C)[C@H](CC[C@@H]3CC(SCCN)CC(=O)O3)[C@H]21 (stereo partly drawn),98.2%,98.3%,98.9%,107%,,65.4%,75.7%,102%,82.8%
Cc1cc(=O)n(C(=O)Nc2ccccc2Cl)c2cc(O)ccc12,98.6%,98.7%,89.2%,,79.7%,95.2%,101%,103%,100%
C=CCOC(=O)Nc1cccn([C@H](Cc2ccccc2)C(=O)NCCC(C)C)c1=O,89.7%,82%,104%,105%,87.5%,99.5%,97.9%,112%,110%
CCOC(=O)n1ccn(C)c1=S,107%,109%,60.5%,113%,104%,84.6%,101%,90.6%,31.9%
O=C(Nc1ccc(OS(=O)(=O)c2ccc(F)cc2)cc1)C1CCCCCC1,83.6%,94.3%,98.6%,,83.4%,81.2%,92.5%,96.6%,64.6%
N#CC1=C(c2ccccc2)Nc2c(c(-c3ccc(Cl)cc3)nn2-c2ccccc2)C12C(=O)Nc1ccc(Cl)cc12 (stereo not drawn),92.1%,80.7%,77.3%,71.2%,61.8%,72.2%,54.7%,79.2%,73%
Fc1ccc(CNc2c3ccccc3nc3ccccc23)c(F)c1,42.8%,54.8%,57.2%,20%,,42.3%,40.1%,47.6%,26.8%
COc1ccc(CNc2c3ccccc3nc3ccccc23)cc1,38.8%,51.4%,53.9%,9.69% (active),24.6%,53%,28.9%,32.4%,11.6%
O=C1c2ccc3c4c5ccc(c24)C(=O)N1CCCOCCCCOCCCNCc1ccc(cc1)CNCCCOCCCCOCCCN(C3=O)C5=O,-52.3% (active),72.8%,33.6%,3.03% (active),45.8%,-39.2% (active),-40.1% (active),-6.67% (active),-71% (active)
O=C(NCCNc1nccc(Nc2ccc(S(=O)(=O)Nc3ccccn3)cc2)n1)c1cccc([N+](=O)[O-])c1,97.4%,98.7%,99.2%,104%,102%,82%,94.8%,98%,110%
CSc1nc2ccccc2cc1/C=C1/C=C(c2ccccc2)NC1=O,87.4%,92.9%,79.1%,84.7%,70.2%,74.6%,81.9%,93.2%,93.8%
C=C(C)[C@@H]1CC[C@]2(C(=O)N3CCOCC3)CC[C@]3(C)[C@H](CC[C@@H]4[C@@]5(C)C/C(=C/c6ccncc6)C(=O)C(C)(C)[C@@H]5CC[C@]43C)[C@@H]12,61.7%,42.9%,80.8%,49.7%,39.5%,50.3%,42.4%,76.4%,51.5%
COC(=O)/C=C1/SC(=Nc2cccc(OC)c2)N(CCc2c[nH]c3ccc(O)cc23)C1=O,76.1%,89.6%,69.8%,61.3%,50.4%,54.3%,87.3%,74.3%,106%
